# Screen size: about 330,000 compounds; about 10,000 (3%) were called active. This is one part of a sample in which actives are shown more often than they occur.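 How the source made its calls: active means inhibition of at least 50% at 8 µM in the primary screen; inactive means the rest.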
# Biological target: Protein Mdm4 (Homo sapiens) + E3 ubiquitin-protein ligase Mdm2 (Homo sapiens) (UniProt O15151+Q00987)
# Assay: inhibitors of human Mdm2-MdmX association, primary screen, cell-based, luminescence, split luciferase, SaOS-2, uHTS (AID 485346)
# Conditions: SaOS-2 split-luciferase Mdm2/MdmX complementation, at 8 µM, stronger effect = higher value
# Sequence of Protein Mdm4 (Homo sapiens) + E3 ubiquitin-protein ligase Mdm2 (Homo sapiens) (O15151 whole entry, looked up): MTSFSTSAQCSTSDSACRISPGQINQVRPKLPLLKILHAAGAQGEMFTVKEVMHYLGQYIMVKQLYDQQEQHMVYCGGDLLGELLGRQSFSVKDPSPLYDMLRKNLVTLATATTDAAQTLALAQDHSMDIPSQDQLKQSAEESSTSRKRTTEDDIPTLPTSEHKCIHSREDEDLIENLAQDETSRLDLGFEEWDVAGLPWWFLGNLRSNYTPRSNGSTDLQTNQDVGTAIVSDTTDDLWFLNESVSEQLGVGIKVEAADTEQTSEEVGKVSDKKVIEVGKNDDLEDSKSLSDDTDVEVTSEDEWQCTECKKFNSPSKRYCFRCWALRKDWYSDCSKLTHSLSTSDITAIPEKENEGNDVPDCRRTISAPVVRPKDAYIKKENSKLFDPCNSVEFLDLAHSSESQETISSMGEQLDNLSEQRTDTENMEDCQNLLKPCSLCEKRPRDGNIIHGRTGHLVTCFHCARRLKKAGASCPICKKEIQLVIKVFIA
# Sequence of Protein Mdm4 (Homo sapiens) + E3 ubiquitin-protein ligase Mdm2 (Homo sapiens) (Q00987 whole entry, looked up): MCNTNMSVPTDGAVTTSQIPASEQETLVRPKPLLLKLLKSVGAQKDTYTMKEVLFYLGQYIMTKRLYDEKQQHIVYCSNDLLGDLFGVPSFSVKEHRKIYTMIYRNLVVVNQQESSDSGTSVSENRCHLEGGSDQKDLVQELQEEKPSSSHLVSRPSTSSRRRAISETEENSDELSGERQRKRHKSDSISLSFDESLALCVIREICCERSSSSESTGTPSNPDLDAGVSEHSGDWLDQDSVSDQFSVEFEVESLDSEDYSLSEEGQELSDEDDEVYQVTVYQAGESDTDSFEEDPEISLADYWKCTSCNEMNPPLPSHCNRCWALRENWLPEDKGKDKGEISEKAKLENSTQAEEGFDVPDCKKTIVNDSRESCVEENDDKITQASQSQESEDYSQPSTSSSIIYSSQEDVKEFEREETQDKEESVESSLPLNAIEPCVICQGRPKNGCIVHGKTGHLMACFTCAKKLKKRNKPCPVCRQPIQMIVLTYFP
row,Structure (SMILES),inhibition
1,COC(=O)c1ccc(C)c(NC(=O)Cn2c(C)csc2=O)c1,26.8% (inactive)
2,CCOC(=O)c1cc(NC(=O)c2ccc(Cl)cc2)c(=O)oc1-c1ccccc1,81.6% (active)
3,O=C(/C=C/c1ccccc1[N+](=O)[O-])OCC(=O)N1CCCC1,15% (inactive)
4,CCOc1cc(/C=N/NC(=O)c2ccc(CSc3nncn3C)cc2)ccc1OCC(=O)N1CCOCC1,-20% (inactive)
5,Oc1c(Cl)cc(Cl)c(Cl)c1Cc1c(O)c(Cl)cc(Cl)c1Cl,95% (active)
6,Cc1c(C#N)c(NC(=O)c2ccccc2)n(Cc2ccccc2)c1C,29.1% (inactive)
7,CC(C)CN(CC(C)C)CC(O)CN(c1ccccc1)S(=O)(=O)c1ccccc1[N+](=O)[O-] (stereo not given),31.5% (inactive)
8,CC1(C)S[C@@H]2[C@H](NC(=O)COc3ccccc3)C(=O)N2C1C(=O)OCc1ccccc1 (stereo not given in full),-0.93% (inactive)
9,Cc1ccc(N2CC(C(=O)NCCS(=O)(=O)N3CCN(c4ccccc4)CC3)CC2=O)cc1 (stereo not given),37.2% (inactive)
10,Cc1ccc2nc(-c3ccncc3)cc(C(=O)Nc3ccc(OC(F)F)cc3)c2c1,37.3% (inactive)
11,O=C(NNC1=C(C(=O)C(F)(F)F)CCC1)c1ccncc1,8.09% (inactive)
12,COc1cccc2sc3cc(NCC[C@@H]4CCCN4C)ccc3c(=O)c12,-8.67% (inactive)
13,CCCCOC(=O)c1ccc(N2C(=O)CC(N3CCN(C/C=C/c4ccccc4)CC3)C2=O)cc1 (stereo not given),25.8% (inactive)
14,S=C1SCN(CCN2CCOCC2)CN1Cc1ccccc1,19% (inactive)
15,O=C(NNC(=O)C(O)c1ccccc1)NC1CCCCC1 (stereo not given),16.7% (inactive)
16,CC1(C)C=Cc2c(ccc3c2OC[C@@H](c2ccc(O)cc2O)C3)O1,-97.4% (inactive)
17,CC[C@H]1OC(=O)[C@H](C)[C@@H](O[C@H]2C[C@@](C)(OC)[C@@H](O)[C@H](C)O2)[C@H](C)[C@@H](O[C@@H]2O[C@H](C)C[C@H](N(C)C)[C@H]2O)[C@](C)(O)C[C@@H](C)[C@@H]2N[C@@H](COCCOC)O[C@H]([C@H]2C)[C@]1(C)O,-10.6% (inactive)
18,COc1ccc(-c2n[nH]c(C)c2-c2ccccc2OC)c(O)c1,38.6% (inactive)
19,O=c1c([N+](=O)[O-])cccn1Cc1ccc(F)cc1Cl,10.4% (inactive)
20,COc1cc2c(cc1OC)CN(C(C)C(=O)Nc1cccc(S(=O)(=O)N3CCOCC3)c1)CC2 (stereo not given),21.6% (inactive)
21,Cc1n[nH]c(=O)c2c(NC(=O)COC(=O)c3ncc(Cl)c(Cl)c3Cl)oc(C)c12,8.36% (inactive)
22,C=CCSc1nnc(NC(=O)c2ccc(NC(C)=O)cc2)s1,-18.8% (inactive)
23,CCC(C)(C)c1ccc(Oc2ccc(NC(=O)COC(=O)C3=COCCO3)cc2)cc1,0.755% (inactive)

row,Structure (SMILES),inhibition
1,COCc1cc(=O)[nH]c(SC)n1,5.54% (inactive)
2,CC1(C)C[C@H]2C3=CCC4[C@@]5(C)CC[C@H](O)[C@](C)(CO)C5CC[C@@]4(C)[C@]3(C)C[C@@H](O)[C@@]2(CO)[C@@H](O)[C@@H]1O (stereo not given in full),17.8% (inactive)
3,Cc1cccc(OC(C)C(=O)N2CCc3ccccc3C2)c1 (stereo not given),-5.47% (inactive)
4,Cc1cccc(C)c1NC1=NC(=S)N(c2ccc(N(C)C)cc2)C1(C)C,13.2% (inactive)
5,CCN(C[C@H]1N[C@@](Cc2ccccc2)(C(=O)OC)[C@H]2C(=O)N(Cc3ccccc3)C(=O)[C@@H]12)C(=O)c1ccc(C)cc1,0.772% (inactive)
6,O=C(NCc1ccccc1)c1ccc(S(=O)(=O)Nc2cccc(C(F)(F)F)c2)cc1,25.2% (inactive)
7,C=C(C)C(=O)O[C@H]1C/C(C)=C\C(=O)/C=C(\C)[C@H](O)[C@@H]2OC(=O)C(=C)[C@@H]21,95.4% (active)
8,CCOC(=O)C(C(=O)OCC)C(C#N)c1ccccc1 (stereo not given),-30.8% (inactive)
9,COc1ccc2sc(N(CCCN(C)C)C(=O)c3ccc(S(=O)(=O)N(C)C4CCCCC4)cc3)nc2c1,19.3% (inactive)
10,CC(=O)c1ccccc1NC(=O)CC1(CC(=O)O)CCCCC1,10.9% (inactive)
11,CC(OC(=O)c1ccc(-n2cnnn2)cc1)C(=O)NCc1ccccc1 (stereo not given),8.29% (inactive)
12,O=C(COc1ccccc1O)NC1CCCC1,7.91% (inactive)
13,Cc1cc(C)cc(NC(=O)Cn2cnc3c(nnn3Cc3ccc(F)cc3)c2=O)c1,64.8% (active)
14,COc1ccc(CNC(=O)[C@H](Cc2c[nH]c3ccccc23)NC(C)=O)cc1OC,10.9% (inactive)
15,NC(=O)CSc1nnc(NC(=O)c2ccc3ccccc3c2)s1,-8.44% (inactive)
16,CN(C)c1ccc(C=C2C(=O)OC3(CCCC3)OC2=O)cc1,-3.25% (inactive)
17,NNC(=O)c1nnn(-c2nonc2N)c1CN1CCCC1,4.39% (inactive)
18,COc1ccccc1N(CC(=O)N/N=C(\C)c1ccccc1O)S(=O)(=O)c1ccc(C)cc1,52.3% (active)
19,COc1ccc(/C=N/Nc2cc(N3CCOCC3)nc(C)n2)c(OC)c1,19.1% (inactive)
20,CCN(CC)CCn1cnc2c1c(=O)[nH]c(=O)n2Cc1ccccc1,14.5% (inactive)
21,Cc1[nH]c(C)c(S(=O)(=O)N2CCC(C)CC2)c1C(=O)N1CCCC1,-8.55% (inactive)
22,Cc1ccc(Nc2cc(=O)n(C3CCCCC3)c(=O)[nH]2)cc1C,54.2% (active)
23,O=S(=O)(NCCS(=O)(=O)N1CCN(c2ccccc2)CC1)c1ccc(F)cc1,23.9% (inactive)

row,Structure (SMILES),inhibition
1,COc1cccc2cc(C(N)=O)/c(=N\NC(=O)c3ccccc3)oc12,56.6% (active)
2,CC(C)(C)n1ncc2c(=O)n(Cc3c(Cl)cccc3Br)cnc21,10.5% (inactive)
3,CCOC(=O)C1=C(C)N=c2s/c(=C\C(=O)OC)c(=O)n2C1c1ccc(OC)cc1 (stereo not given),12.2% (inactive)
4,COc1ccc(-c2nn(C)c(=O)c3ccccc23)cc1NC(=O)COc1ccccc1,70.8% (active)
5,COc1cc(C(=O)NCc2nnc(SCC(=O)Nc3nc4ccc(C)cc4s3)o2)cc(OC)c1OC,53.5% (active)
6,Cc1noc(C)c1CCC(=O)N1CCCC(CO)(Cc2ccccc2)C1 (stereo not given),-31.3% (inactive)
7,COc1ccccc1/C=N\Nc1cc(C)nc(-n2nc(C)cc2C)n1,57.4% (active)
8,CCN(CC(=O)N1CCCC1)S(=O)(=O)c1ccc(F)cc1,-4.05% (inactive)
9,O=C(Cc1cccc2ccccc12)NNC(=O)Nc1ccc(Cl)cc1,-10% (inactive)
10,COC(=O)c1ccc(Sc2ccc(F)cc2)c(N)c1,-11% (inactive)
11,COc1ccc(CNC(=O)C2CCCC2)cc1,1.84% (inactive)
12,COc1cc(NS(=O)(=O)c2ccc(NC(=S)NC(=O)c3ccccc3)cc2)nc(OC)n1,13.4% (inactive)
13,COc1ccc(C(=O)NC2CCCc3c2cnn3-c2cccc(C)c2C)c(OC)n1 (stereo not given),97.7% (active)
14,COc1ccc(CNC2CCCCC2)cc1,7.1% (inactive)
15,CC1(C(=O)OCC(=O)Nc2ncc(Cl)cc2Cl)CC1(Cl)Cl (stereo not given),-3.51% (inactive)
16,O=C(CSc1ccc(-c2ccc(Br)cc2)nn1)NCC1CCCO1 (stereo not given),-18.5% (inactive)
17,CCN1C(=O)/C(=C\N2CCN(c3cccc(Cl)c3)CC2)SC1=S,64.2% (active)
18,Cc1[nH]c(=O)c(C(=O)/C=C/c2ccccc2)c2c1CCCC2,70.9% (active)
19,COc1cc(C(C(=O)NC2CCCC2)N(Cc2ccccc2)C(=O)c2snc(C(N)=O)c2N)ccc1O (stereo not given),21.6% (inactive)
20,O=C(NNC(=O)c1cc(S(=O)(=O)N2CCCCC2)ccc1Cl)c1ccccc1O,16.6% (inactive)
21,CCN1C(=O)[C@H]2[C@@H](c3ccc(-c4ccc(F)cc4)cc3)N[C@@](Cc3ccccc3)(C(=O)OC)[C@H]2C1=O,48% (inactive)
22,Cc1ccc(-c2nn(C(C)(C)C)c3ncnc(N)c23)cc1,79% (active)
23,CC1CN(C(=O)CCC(=O)NCCCN2CCC(Cc3ccccc3)CC2)c2cc(Cl)ccc2O1 (stereo not given),90.6% (active)

row,Structure (SMILES),inhibition
1,C=C(C)COc1ccc(-c2nc(N)ncc2-c2ccccc2OC)c(O)c1,17.9% (inactive)
2,CC(C(=O)Nc1ccc(F)c(F)c1F)N1CCCCCC1 (stereo not given),24.1% (inactive)
3,CN(C)c1ccc(C(CNC(=O)c2ccc(F)cc2)c2c[nH]c3ccccc23)cc1 (stereo not given),3.11% (inactive)
4,COc1ccc(N(C(=O)c2ccc(C)cc2)S(=O)(=O)c2cccs2)cc1,17.4% (inactive)
5,Cc1ccc(NC(=O)Nc2nnc(-c3ccncc3)s2)cc1,45.1% (inactive)
6,CCCCNC(=O)C(C)N(CCN(C)C)C(=O)CCCN1C(=O)NC(c2ccc(Cl)cc2)C(C(=O)OCc2ccccc2)=C1C (stereo not given),84.8% (active)
7,O=C(Nc1ccc2c(c1)OCO2)c1ccc(N2C(=O)c3ccccc3C2=O)cc1,8.21% (inactive)
8,Cc1c(C(=O)Nc2cccc(Cl)c2)cn2c(nc3ccccc32)c1C#N,60.3% (active)
9,OCCCNc1nc(-c2ccccc2)c2cc(Cl)ccc2n1,19.5% (inactive)
10,COc1cc(C#Cc2ccc3cc(CCCO)oc(=O)c3c2)cc(OC)c1,38.9% (inactive)
11,COc1ccc(N2CCN(C(=O)CN3C(=O)COc4ccccc43)CC2)cc1,-8.57% (inactive)
12,Cc1cccc(NC(=O)c2nc(S(=O)(=O)Cc3ccccc3)ncc2Cl)c1,97.5% (active)
13,O=C(CN1C(=O)C2C3C=CC(C3)C2C1=O)Nc1nc(-c2ccccn2)cs1 (stereo not given),33.1% (inactive)
14,O=C(NCCN1CCOCC1)/C(=C/c1ccc(F)cc1)NC(=O)c1ccccc1,-6.74% (inactive)
15,CCSc1nsc(NC(=O)Nc2cccc(C(C)=O)c2)n1,62.3% (active)
16,OCC[C@H]1C[C@H](O)[C@@H](O)[C@]2(Cc3ccccc3CO2)O1,-20.7% (inactive)
17,N/C(=N\OC(=O)N1c2ccccc2Sc2ccccc21)c1ccc(Br)cc1,53.2% (active)
18,Cc1ccc(C(=O)C(=S)N2CCOCC2)cc1,10.1% (inactive)
19,COc1ccc(C(=O)Nc2nc(-c3ccc(OC)cc3)c(-c3ccc([N+](=O)[O-])cc3)s2)cc1,13.4% (inactive)
20,Cc1nn(CC(=O)NCCc2ccccc2)c(=O)c2cc3occc3n12,19% (inactive)
21,CCn1c(CC(=O)Nc2ccccc2C)nnc1SCC(=O)NC1=NCCS1,6.16% (inactive)

# Reference: PubChem BioAssay AID485346 (Sanford-Burnham Center for Chemical Genomics, 2010)
